From the supplement of paper PMC9950053
Counter-ions that a name gives are not always drawn.

Tested on: Danio rerio larvae (5 dpf)
Assay: startle (activity period 16 minus period 15, 20-s interval sound) minus DMSO control (percentage points); higher = stronger startle response than DMSO larvae
Conditions: 10 µM; exposure time: 3 h pre-incubation + 3 h imaging
Experimental: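 Wild-type 5 dpf zebrafish larvae (n=48 per drug, 96-well plates, 28.5 °C) were exposed to Tocris FDA-approved library compounds at 10 µM (0.1% DMSO) for 3 h before and 3 h during imaging. Images were taken every 6 s during visual and acoustic stimuli, and larvae were tracked with Z-LaP Tracker. Each measure is the treated-group mean minus the DMSO control mean (n=844), in percentage points. This mapping covers compounds with 5-character plate codes.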

**Q.** `COc1ccc(C(CN(C)C)C2(O)CCCCC2)cc1` (stereo unspecified) [Venlafaxine hydrochloride] was tested. Which startle did it give?
**A.** The startle was -6.7.
